Laboratory results reported in PubChem BioAssay AID1259312 (Keith Lab, Institute of Cancer Science, University of …, 2017).
Among all 4,500 compounds or so, about 200 (4.4%) were called active. Shown is part of a subset that was picked to be rich in actives. A number with no mark means an inactive call.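 The calls were made as follows: active = cell survival measured by absorbance rises more than 2.5-fold over infected cells without compound; inactive = the rest.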

Assay: survival after telomere uncapping, modulators, primary screen, cell-based (AID 1259312);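 also: virus expresses mutant telomerase RNA that uncaps telomeres and kills cells; compound added 2 days after infection so exposure lasts 3 days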
Details: HCT116 + Ad-hTR-mut, MTT, 5 d; at 10 µM, active compounds read high
For `O=C1N=C(N2CCOCC2)S/C1=C\C1=Cc2ccccc2OC1`, the fold change was -1.34. `Cc1cc(-c2ccco2)c(C#N)c(SCC(=O)C(F)(F)F)n1` showed a fold change of 1.03. `CCOC(=O)c1c(NC(=O)c2ccco2)sc(C(=O)N2CCCC2)c1C` showed a fold change of -2.09. Work on `CCOC(=O)C1CCN(C(=O)C(=O)N2CCC(C(=O)OCC)CC2)CC1` yielded a fold change of -1.3. With `CCOC(=O)c1nonc1N` the fold change was 3.82 (active). `[O-][n+]1onc(C(c2ccccc2)c2ccccc2)c1C(c1ccccc1)c1ccccc1` gave a fold change of -1.76. In the case of `N#CC1=C(N)OC2=C(C(=O)CCC2)C12C(=O)Nc1cc(Br)ccc12` (configuration not stated), the fold change is reported as 1.66. For `O=c1nc(N2CCOCC2)nc(Nc2ccccc2)[nH]1`, the fold change was “active”. Molecule `CN(C)c1ccc(/C=N/c2nccs2)cc1` has a fold change of -1.55. With `COC(=O)c1cc2cc(Br)ccc2o1` the fold change was -2.17. In the case of `Cc1[nH][nH]c(=O)c1C(c1ccncc1)C(C#N)C#N` (configuration not stated), the fold change is reported as 3.56 (active). For `O=c1[nH]c2ccc(N=Cc3ccc4c(c3)OCO4)cc2[nH]1`, the fold change was 2.71 (active). For `COC1OC2COC(c3ccccc3)OC2C(O)C1O` (configuration not stated), the fold change was 3.25 (active). For `CN1C(=O)COc2ccc(S(=O)(=O)N3CCOCC3)cc21`, the fold change was -1.01. In the case of `C=CCOC(=O)c1sc(NC(=O)c2ccco2)nc1C`, the fold change is reported as -1.45. For `O=[N+]([O-])c1ccc(O)c(C=Nc2ccc(I)cc2)c1`, the fold change was “inactive”. With `O=[N+]([O-])c1cc(Br)cc(C=Nc2ccc(N=Cc3cc(Br)cc([N+](=O)[O-])c3O)cc2)c1O` the fold change was “inactive”. For `ON=C1C2CC3CC(C2)CC1C3`, the fold change was -1.41. With `CC1(C)CC(NC(=O)C(=O)NC2CC(C)(C)NC(C)(C)C2)CC(C)(C)N1` the fold change was 4.26 (active). `Cn1nc(C(F)(F)F)cc1C(=O)O` showed a fold change of -1.06. Work on `O=[N+]([O-])c1ccc(SCCO)c2ncccc12` yielded a fold change of 1.52. `COCc1[nH]nc2c1C1(CCN(C)CC1)C(C#N)=C(N)O2` showed a fold change of -1.21. `Cn1cc(Cl)c(C(=O)N2CCc3ccccc3C2)n1` gave a fold change of -2.46. In the case of `CCOC(=O)/C(=C\C1=CC=C([N+](=O)[O-])C1)NC(=O)c1cccc(C)c1`, the fold change is reported as 2. For `C=CCOC1OC(COC(C)=O)C(OC(C)=O)C(OC(C)=O)C1OC(C)=O` (configuration not stated), the fold change was 3.1 (active). With `Nc1nnc(SCc2ccc(Cl)cc2)s1` the fold change was 1.21. For `COc1cc(N=Cc2cc(Cl)cc(Cl)c2O)c(OC)cc1Cl`, the fold change was “inactive”. `CCCOc1ccccc1N=c1ssc2c1-c1cc(C)c(C)cc1NC2(C)C` showed a fold change of -3.58. For `CC12CCC(=O)C=C1CCC1C2CCC2(C)C1CC[C@@]21OCOC12COCO2` (some centres not stated), the fold change was 3.17 (active). For `c1ccc(OCC2CCNCC2)nc1`, the fold change was 2.98 (active). Work on `CCCCCCCNC(=O)c1ccco1` yielded a fold change of 1.1. `CN(C)c1nc(N)nc(CN(C)S(=O)(=O)c2ccccc2)n1` showed a fold change of -1.09. Molecule `NC[C@@H]1O[C@H](O[C@H]2[C@@H](O)[C@H](O[C@@H]3[C@@H](O)[C@H](N)C[C@H](N)[C@H]3O[C@H]3O[C@H](CN)[C@@H](O)[C@H](O)[C@H]3N)O[C@@H]2CO)[C@H](N)[C@@H](O)[C@@H]1O` has a fold change of -1.27. Molecule `Cc1ccc(C(c2c(C)[nH]n(-c3ccccc3)c2=O)c2c(C)[nH]n(-c3ccccc3)c2=O)o1` has a fold change of 1.83. For `O=C(CC1NC(=O)N(C2CCCCC2)C1=O)NCC12CC3CC(CC(C3)C1)C2` (configuration not stated), the fold change was -1.28. For `Clc1cccc(N=Cc2cc3ccccc3nc2Cl)c1Cl`, the fold change was 3.42 (active). `Brc1ccc2nc(SCCOc3ccccc3)[nH]c2c1` gave a fold change of -1.46. Work on `Cn1nccc1C(=O)Nc1nc2ccccc2s1` yielded a fold change of -1.5. With `O=[N+]([O-])c1cc(Br)cc(C=Nc2ccc(I)cc2)c1O` the fold change was “inactive”. For `O=C1C=CC(=O)N1c1cc(Cl)cc(Cl)c1`, the fold change was -1.38. In the case of `Cc1nccn1CCC1CCNCC1`, the fold change is reported as 3.27 (active). In the case of `Cc1nc2ccccc2nc1NO`, the fold change is reported as “active”. For `C[C@H](CCC(=O)O)[C@H]1CC[C@H]2[C@@H]3[C@H](O)C[C@@H]4C[C@H](O)CC[C@]4(C)[C@H]3C[C@H](O)[C@]12C`, the fold change was -1.01. With `CCOc1ccc(-n2c(C)cc(C(=S)N3CCOCC3)c2C)cc1` the fold change was -3.28. `N#CC1=C(N)C(C#N)(C#N)[C@@H](c2cccc(Br)c2)[C@@H]2CN(Cc3ccccc3)CC=C12` showed a fold change of 1.73. With `CN(Cc1cccs1)C(=S)SCCO` the fold change was 1.27. `COc1ccc(OC)c(/C=C/c2[nH]c(=O)[nH]c(=O)c2[N+](=O)[O-])c1` showed a fold change of 1.29. `CC(=O)[C@H]1CC[C@H]2[C@@H]3CCC4=CC(=O)CC[C@]4(C)[C@H]3CC[C@]12C` showed a fold change of 1.4. `Cn1c(=S)n(CCSc2nc3ccccc3n2C2CCCCC2)c2ccccc21` showed a fold change of -2.22. In the case of `O=[N+]([O-])c1ccc(Cl)cc1SCCO`, the fold change is reported as 3.06 (active). Work on `COc1ccc(S(=O)(=O)N2CCN(C)CC2)cc1` yielded a fold change of -1.28. In the case of `Oc1ccc(Br)cc1/C=N/c1nccs1`, the fold change is reported as “inactive”. With `CC1(C)CC(=O)C2=C(C1)OC(N)=C(C#N)C2c1cc(Br)cs1` (configuration not stated) the fold change was -1.65. For `CCCc1cc(=O)oc2cc(O)cc(O)c12`, the fold change was 1.04. With `O=[N+]([O-])c1cc(Br)cc(C=NCCCCCCN=Cc2cc(Br)cc([N+](=O)[O-])c2O)c1O` the fold change was “inactive”. In the case of `CCCCc1ccc(C2C(C#N)=C(N)OC3=C2C(=O)CC(C)(C)C3)s1` (configuration not stated), the fold change is reported as 2.3. Molecule `O=C(NCCN1CCOCC1)C(=O)NCCN1CCOCC1` has a fold change of 1.02. With `S=C(NNC(=S)Nc1ccccc1)Nc1ccccc1` the fold change was 4.1 (active). In the case of `CC1CCN(S(=O)(=O)c2ccc(Cl)cc2)CC1`, the fold change is reported as 1.93. In the case of `O=[N+]([O-])c1ccc(Cl)cc1NCc1ccco1`, the fold change is reported as -1.31. In the case of `COc1ccc(OC)c(N=Cc2cc(Br)ccc2O)c1`, the fold change is reported as “active”. `Cc1nc2ccccc2nc1C` gave a fold change of -2.23. For `COc1ccc(S(=O)(=O)NC(C)C)cc1`, the fold change was -1.48. Molecule `NC(=S)NCCC[C@H](N)C(=O)O` has a fold change of 1.05. Molecule `O=C(NC1CCCCCCC1)c1ccc(COc2c(F)c(F)cc(F)c2F)o1` has a fold change of -1.24. `c1ccc(-c2nc3ccccc3nc2-c2ccccc2)cc1` gave a fold change of -1.02. Work on `S=c1[nH]ccn1-c1ccccc1` yielded a fold change of 1.02. Work on `N#CC1=C(N)n2c(s/c(=C\c3ccc(Cl)cc3)c2=O)=C(C#N)C1c1ccc(Cl)cc1` (configuration not stated) yielded a fold change of -1.6. `O=c1[nH]c2cc(NCCCO)c([N+](=O)[O-])cc2[nH]1` gave a fold change of -1.46. For `N[C@@H](CSCC(=O)O)C(=O)O`, the fold change was 2.87 (active). For `CC(=O)OC[C@H]1O[C@@H](n2cc(C)c(=O)[nH]c2=O)C[C@@H]1OC(C)=O`, the fold change was -1.48. `Cn1cc(/C=C2\C(=O)NC(=S)N(c3ccc(Br)cc3)C2=O)c2ccccc21` showed a fold change of -1.42. Work on `S=c1[nH]nc(Cc2ccccc2)n1Cc1ccccc1` yielded a fold change of 1.06. For `CCOC(=O)c1sc(N)nc1C`, the fold change was 1.75. `O=c1cc(-c2ccc(O)cc2)oc2c(O)c(O)ccc12` gave a fold change of 1.16. Work on `CC(C)=NNc1nccc2ccccc12` yielded a fold change of -1.17. `O=C(O)C1=NN(c2ccc(S(=O)(=O)O)cc2)C(=O)C1` showed a fold change of 1.74. `N#Cc1c(-c2ccc(Cl)cc2Cl)csc1N` gave a fold change of -1.22. `O=S(=O)(NCc1ccco1)c1ccc(Br)cc1` showed a fold change of 2.26. Molecule `O=C1NC(=S)N/C1=C\c1cc(Br)cc(Br)c1O` has a fold change of -1.6. Molecule `Cc1ccc(S(=O)(=O)NC2CCCC2)cc1` has a fold change of -1.31. For `COc1ccc(-c2nn(CN3CCN(C(c4ccccc4)c4ccccc4)CC3)c(=S)n2C)cc1`, the fold change was -1.05. Molecule `CC(C)N1C=C(Cc2ccc(F)cc2)C2=C(C1)C(c1ccc(F)cc1)C(C#N)=C(N)O2` (configuration not stated) has a fold change of 1.45. `CC12C=CC(=O)C=C1CCC1C3CC(O)C(O)(C(=O)CO)C3(C)CC(O)C12F` (configuration not stated) gave a fold change of 1.13. `O=C(O)COc1ccc(Br)cc1/C=C1/NC(=O)NC1=O` gave a fold change of 1.24. In the case of `NC(Cc1cc(F)ccc1F)C(=O)O` (configuration not stated), the fold change is reported as -3.72. For `S=C(c1ccc(-c2ccc(Br)cc2)o1)N1CCOCC1`, the fold change was 1.09. Work on `COC(=O)C1=C(C)NC(=S)NC1c1cccs1` (configuration not stated) yielded a fold change of 1.16. For `CCCCCCCCCCCCCCC(CC(=O)O)C(=O)O` (configuration not stated), the fold change was 2.88 (active). For `O=S(=O)(c1ccc(NC(=S)Nc2ccccc2)cc1)N1CCCCC1`, the fold change was -2.08. With `O=C(Nc1ccc(F)cc1)Nc1nncs1` the fold change was -1.15. With `N#CC1=C(N)OC2=C(C(=O)CCC2)C1c1cc(F)ccc1F` (configuration not stated) the fold change was 2.83 (active). `O/N=C(\c1ccccc1)C(O)c1ccccc1` (configuration not stated) gave a fold change of -1.85. With `Cc1cccn2c(=O)c(C=O)c(Nc3cccc(Cl)c3)nc12` the fold change was -1.44. With `C=C(C)n1c(=O)[nH]c2ccccc21` the fold change was 1.29. Work on `Cc1[nH]nc2c1C1(CCSCC1)C(C#N)=C(N)O2` yielded a fold change of -1.42. For `NS(=O)(=O)c1ccc(N=Cc2cccs2)cc1`, the fold change was 5.47 (active). Work on `O=[N+]([O-])c1cc(Cl)ccc1N1CCOCC1` yielded a fold change of -1.07. For `O=c1[nH]nc(CSCc2ccc(Cl)cc2)[nH]1`, the fold change was “inactive”. For `NNC(=O)COc1ccc2c(c1Br)CCCC2`, the fold change was 2.77 (active). For `CN1CCN(c2nc3ccccc3nc2N2CCN(C)CC2)CC1`, the fold change was 2.65 (active). For `Oc1ccc(Br)cc1/C=N/c1ccccn1`, the fold change was “inactive”.
